Data published in PubChem BioAssay (Tox21).
Records with an inconclusive call do not appear. A number with no mark means an inactive call. Active and inactive are the calls of the source. Calls follow the shape of the dose curve; as a rule, active = well fitted cell-killing curve with a large enough effect in the repeat runs; inconclusive = weak or mixed curves; inactive = no such curve, though single readings can be large or run the other way.

Test: qHTS assay to identify small molecule antagonists of the peroxisome proliferator-activated receptor delta (PPARd) signaling pathway - cell viability counter screen (AID 743213); also: nearly all actives have a fitted effect of over 50% in size
Conditions: PPARd-bla HEK293H viability, CellTiter-Glo luminescence, 17 h; series mostly up to 62 µM; viability change, negative = cytotoxic: at the top concentration
Excerpt: U.S. Tox21 Program National Center for Advancing Translational Sciences [NCATS] NIH Chemical Genomics Center [NCGC] U.S. Environmental Protection Agency [EPA] National Institutes of Environmental Health Sciences [NIEHS] National Toxicology Program [NTP] U.S. Food and Drug Administration [FDA] Tox21 Assay Overview: The peroxisome proliferator-activated receptors (PPARs) are lipid-activated transcription factors of the nuclear receptor superfamily with three distinct subtypes namely PPAR alpha, PPAR delta (PPARd) and PPAR gamma. All these subtypes heterodimerizes with Retinoid X receptor (RXR) and have different physiological functions. […] To identify the compounds that inhibit PPAR-delta signaling, GeneBLAzer PPAR delta UAS-bla HEK293H cell line (Invitrogen, Carlsbad, CA, USA) containing a beta-lactamase reporter gene under the control of an Upstream Activator Sequence (UAS) was used to screen the Tox21 compound library. The cytotoxicity of the Tox21 compound library against the PPARd-bla cell line was tested in parallel by measuring the cell viability using CellTiter-Glo assay (Promega, Madison, WI) in the same wells.
Tox21 Assay Protocol Summary: PPARd-bla cells were dispensed at 3000 cells/5uL/well in 1536-well black wall/clear bottom plates using a Multidrop Combi (Thermo Fisher Scientific, Waltham, MA) dispenser. After the assay plates were incubated at 37 C and 5% CO2 for 5 h, 23 nL of compounds dissolved in DMSO, positive controls or DMSO only was transferred to the assay plate by a Pintool station (Kalypsys, San Diego, CA), followed by addition of 1ul L165041 (300 nM, final concentration in the wells). The assay plates were incubated at 37 C for 17 h, and then 1 uL of LiveBLAzerTM B/G FRET substrate was added using a Bioraptr Flying Reagent Dispenser (FRD) workstation (Beckman Coulter, Indianapolis, IN, USA). The assay plates were incubated at room temperature for 2 h and fluorescence intensity was measured by an Envision plate reader (PerkinElmer, Shelton, CT). For cell viability readout that measures cytotoxicity, 3 ul/well of CellTiter-Glo reagent was added into the assay plates using a Bioraptr FRD. After 30 min incubation at room temperature, the luminescence intensity in the plates was measured using a ViewLux plate reader (PerkinElmer).
% is scaled to controls: 0 for no effect and ±100 for the full control effect; potency is read from the fitted curve at half-maximal effect.

Question: For `CCOS(C)(=O)=O`, which “viability change, negative = cytotoxic” value is on record?
Answer: The value was 11.5% [at 80.4 µM].

Question: With `CC(=O)[C@H]1CC[C@H]2[C@@H]3CC[C@H]4C[C@](C)(O)CC[C@]4(C)[C@H]3CC[C@]12C` as the compound, how does the “viability change, negative = cytotoxic” value read?
Answer: The value was 0.0428%.

Question: With `CCCN(CCC)c1c([N+](=O)[O-])cc(S(C)(=O)=O)cc1[N+](=O)[O-]` as the compound, how does the “viability change, negative = cytotoxic” value read?
Answer: The value was 2.93%.

Question: With `Cc1ccc2ccccc2c1` as the compound, how does the “viability change, negative = cytotoxic” value read?
Answer: Its value is 3.17%.

Question: Which “viability change, negative = cytotoxic” value does the source give for `NNC(=O)c1cccnc1` here?
Answer: Its value is 3.29% [at 80.4 µM].

Question: Which “viability change, negative = cytotoxic” value does the source give for `O=C(O)CC(Cl)C(=O)O` (stereo not given) here?
Answer: The value was -8.46% [at 80.4 µM].

Question: Which “viability change, negative = cytotoxic” value does the source give for `C=CC(=O)OCCCCO` here?
Answer: The value was 10.3%.

Question: Which “viability change, negative = cytotoxic” value does the source give for `CC(C)(Cl)[N+](=O)[O-]` here?
Answer: The value was -0.298% [at 80.4 µM].

Question: For `ClCc1cccc(Cl)c1`, which “viability change, negative = cytotoxic” value is on record?
Answer: Its value is 1.1%.

Question: Which “viability change, negative = cytotoxic” value does the source give for `O=C(CBr)c1ccccc1` here?
Answer: Its value is 3.87% [at 80.4 µM].

Question: Which “viability change, negative = cytotoxic” value does the source give for `CCOP(=O)(OCC)SCCSCC` here?
Answer: The value was 18.5%.

Question: With `O=C1NCN(c2ccccc2)C12CCN(CCCOc1ccc(F)cc1)CC2` as the compound, how does the “viability change, negative = cytotoxic” value read?
Answer: The value was -35.8%.

Question: With `COP(=S)(OC)Oc1cc(Cl)c(I)cc1Cl` as the compound, how does the “viability change, negative = cytotoxic” value read?
Answer: Its value is -14.4%.

Question: With `O=S1OC[C@@H]2[C@H](CO1)[C@]1(Cl)C(Cl)=C(Cl)[C@@]2(Cl)C1(Cl)Cl` (stereo not given in full) as the compound, how does the “viability change, negative = cytotoxic” value read?
Answer: Its value is 0.361%.

Question: Which “viability change, negative = cytotoxic” value does the source give for `CCOc1nc(F)cc2nc(S(=O)(=O)Nc3c(Cl)cccc3Cl)nn12` here?
Answer: Its value is 14.7%.

Question: For `O=[N+]([O-])c1cc(C(F)(F)F)cc([N+](=O)[O-])c1Cl`, which “viability change, negative = cytotoxic” value is on record?
Answer: The value was -10.1% [at 80.4 µM].

Question: For `CCC(Br)(CC)C(=O)NC(N)=O`, which “viability change, negative = cytotoxic” value is on record?
Answer: Its value is -1.52%.

Question: With `Brc1ccccc1` as the compound, how does the “viability change, negative = cytotoxic” value read?
Answer: The value was 16.1%.

Question: Which “viability change, negative = cytotoxic” value does the source give for `COC(C)(C)CCC[C@H](C)C/C=C/C(C)=C/C(=O)OC(C)C` here?
Answer: The value was -24.2%.

Question: With `Clc1cccc(SC2CCNCC2)n1` as the compound, how does the “viability change, negative = cytotoxic” value read?
Answer: Its value is 0.672%.

Question: Which “viability change, negative = cytotoxic” value does the source give for `NS(=O)(=O)C(F)(F)C(F)(F)C(F)(F)C(F)(F)C(F)(F)C(F)(F)C(F)(F)C(F)(F)F` here?
Answer: Its value is -24.2%.

Question: With `NC(=O)C(Cl)(Cl)Cl` as the compound, how does the “viability change, negative = cytotoxic” value read?
Answer: The value was -24.1% [at 80.4 µM].

Question: With `CCOP(=S)(OCC)SCn1nnc2ccccc2c1=O` as the compound, how does the Potency read?
Answer: The Potency was 54.9 µM (active).

Question: For `c1ccoc1`, which “viability change, negative = cytotoxic” value is on record?
Answer: The value was 22.1%.

Question: With `Cc1cc(=O)[nH]o1` as the compound, how does the “viability change, negative = cytotoxic” value read?
Answer: The value was -1.77% [at 80.4 µM].

Question: Which “viability change, negative = cytotoxic” value does the source give for `C=CC(=O)OC(C)(C)C` here?
Answer: Its value is 10.7%.

Question: Which “viability change, negative = cytotoxic” value does the source give for `CCOP(O)OCC` here?
Answer: The value was 17.5%.

Question: With `O=C(Nc1ccccc1)Nc1ccnc(Cl)c1` as the compound, how does the “viability change, negative = cytotoxic” value read?
Answer: Its value is -23%.

Question: Which “viability change, negative = cytotoxic” value does the source give for `CC(C)N(CCC(C(N)=O)(c1ccccc1)c1ccccn1)C(C)C` (stereo not given) here?
Answer: Its value is -20.9%.

Question: With `CCN(C)N=O` as the compound, how does the “viability change, negative = cytotoxic” value read?
Answer: Its value is 4.62%.

Question: With `C=CC[C@]1(O)CC[C@H]2[C@@H]3CCC4=CC(=O)CCC4=C3C=C[C@@]21C` as the compound, how does the “viability change, negative = cytotoxic” value read?
Answer: The value was 14.9%.

Question: With `O=C1CN=C(c2ccccc2)c2cc(Cl)ccc2N1CC1CC1` as the compound, how does the “viability change, negative = cytotoxic” value read?
Answer: The value was 4.59%.

Question: For `Cl/C=C\C[N+]12CN3CN(CN(C3)C1)C2`, which “viability change, negative = cytotoxic” value is on record?
Answer: Its value is -0.489%.

Question: With `O=C(Nc1ccccc1)Nc1cnns1` as the compound, how does the “viability change, negative = cytotoxic” value read?
Answer: Its value is -0.0809%.

Question: With `C(=NC1CCCCC1)=NC1CCCCC1` as the compound, how does the Potency read?
Answer: Its Potency is “inactive”.

Question: Which “viability change, negative = cytotoxic” value does the source give for `CC1Sc2c(C(=O)O)c(=O)c3cc(F)c(N4CCNCC4)cc3n21` (stereo not given) here?
Answer: The value was -2.27%.

Question: For `COC(=O)C(C)N(C(=O)Cc1ccccc1)c1c(C)cccc1C` (stereo not given), which “viability change, negative = cytotoxic” value is on record?
Answer: The value was -16%.

Question: For `C=CCOC(C)=O`, which “viability change, negative = cytotoxic” value is on record?
Answer: The value was 9.28%.

Question: With `CC(C)(C)c1cc([N+](=O)[O-])cc([N+](=O)[O-])c1O` as the compound, how does the “viability change, negative = cytotoxic” value read?
Answer: Its value is -20.3%.

Question: With `N#C/C(N)=C(/N)C#N` as the compound, how does the “viability change, negative = cytotoxic” value read?
Answer: Its value is -7.05%.
